IMPase inh = IMPase inhibition in cells; AID 901; CHO-M1 cells, IP1 accumulation, HTRF TR-FRET ratio; 120,000 tested, under 10 active; P97697; inhibition (IP1 accumulation), % at 46.1 µM; active = well fitted curve in the direction sought with a large enough effect in the signal ratio, not every such curve was filed as active; inconclusive = small, poorly fitted or top-dose-only effect, or a change in a side signal; inactive = no such curve, though single readings can be large or run the other way; the % refers to the signal ratio;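 note: cells stimulated with carbachol in lithium chloride buffer; higher means more IMPase inhibition seen as more IP1 and lower FRET ratio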
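Cellular IMPase inhibition is scored as a rise in cytosolic IP1, detected by competitive TR-FRET between d2-labelled IP1 and a europium anti-IP1 antibody. M1-expressing CHO cells were stimulated with carbachol for 30 min at 37C, with lithium (50 mM LiCl) present in the buffer.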
ALDH1A1 inh = blocks purified human ALDH1A1 activity; P00352; Purified ALDH1A1, NADH fluorescence, propionaldehyde substrate; Potency, µM (series often up to 75.3 µM), usual class: inhibitors; hit rate 7.3% among 220,000; AID 1030
Target sequence (P00352 whole entry, looked up): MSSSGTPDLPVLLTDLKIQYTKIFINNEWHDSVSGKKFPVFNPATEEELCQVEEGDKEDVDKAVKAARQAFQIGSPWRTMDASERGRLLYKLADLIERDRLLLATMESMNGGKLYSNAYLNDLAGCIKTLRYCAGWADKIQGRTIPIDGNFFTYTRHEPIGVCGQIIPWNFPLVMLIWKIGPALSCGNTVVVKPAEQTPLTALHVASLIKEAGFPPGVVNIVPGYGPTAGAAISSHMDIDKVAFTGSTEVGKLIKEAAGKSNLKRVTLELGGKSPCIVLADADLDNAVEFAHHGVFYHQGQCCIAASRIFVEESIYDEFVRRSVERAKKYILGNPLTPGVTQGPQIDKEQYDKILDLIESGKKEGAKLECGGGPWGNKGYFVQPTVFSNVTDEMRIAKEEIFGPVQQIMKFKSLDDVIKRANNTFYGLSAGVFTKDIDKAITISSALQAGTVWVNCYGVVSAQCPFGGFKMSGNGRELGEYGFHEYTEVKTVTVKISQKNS
HPGD inh = HPGD (human) dehydrogenase inhibition; P15428; purified HPGD, NADH fluorescence kinetic, PGE2 substrate; Potency, µM, hits mostly inhibitors; hit rate 4.3% among 150,000
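NADH formation kinetics: reaction with 30 uM PGE2 and 1 mM NAD+ (final), 20 nM enzyme, Tris-HCl pH 8 with Tween 20, after 15 min compound preincubation at room temperature. Fluorescence change, last versus first of five reads.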
Hits are given with their value; i = inactive; ? = inconclusive; nt = not tested or not shown; ! = not confirmed by another sample; [ ] = another dose, or the depositor's remark. Hits are enriched below; roughly 9% of the tested compounds scored in any of these assays. Unless noted, calls come from the whole dose curve; as a rule, active = well fitted inhibition curve with a large enough effect (not every such curve was filed as active); inconclusive = small, poorly fitted or top-dose-only effect, or another doubt; inactive = no such curve, though single readings can be large or run the other way.

SMILES	IMPase inh	ALDH1A1 inh	HPGD inh
Cc1cc(C)n(-c2nc3ccccc3nc2N2CCN(c3cccc(C)c3C)CC2)n1	i	nt	nt
O=C(CN1CCC(Cc2ccccc2)CC1)Nc1ccc2c(c1)OCCO2	i	28µM	i
Cc1ccc(NC(=O)Nc2ccc(F)cc2)cc1Cl	nt	i	nt
COc1ccc(COC(=O)N/N=C(\C)CC(=O)NCc2ccc(Cl)cc2)cc1	nt	i	nt
COc1ccc(-c2csc(NC3=NCCCCC3)n2)cc1	nt	i	i
COc1cc(OC)cc(C(=O)N2CCN(C(=O)COc3ccccc3)CC2)c1	i	nt	nt
COc1ccc2sc3ccccc3c(=O)c2c1	i	?	i
Cc1ccc(CNC(=O)/C=C/c2ccc(Br)o2)cc1	nt	3.5µM	i
CS(=O)(=O)c1nsc2nc(=O)c(/C=C3\C=Nc4ccccc43)c(N)n12	nt	i	nt
Oc1ccc(Br)cc1-c1cc(-c2ccccc2)n[nH]1	i	i	25.1µM
CCOC(=O)C1=C(C)NC(=O)NC1c1ccc(-c2ccc(Cl)cc2)o1 (stereo not given)	nt	i	nt
Nc1nnc(COc2ccccc2)s1	?	i	i
CCn1c2ccccc2c2cc(NC(=O)COC(=O)c3cccc(S(=O)(=O)NC)c3)ccc21	nt	i	i
CCOc1cc(/C=N/NC(=O)CSc2nncn2C)ccc1OCc1cccc(C)c1	i	?	?
COc1ccc(CN(C(=O)CSc2nnc(-c3c[nH]c4ccccc34)o2)c2ccc(F)cc2)cc1OC	i	i	i
COC(=O)/C(C#N)=C/c1c(-c2ccccc2)nc2n1CCS2	nt	1.41µM	nt
Cc1cc(C)c(S(=O)(=O)Nc2ccc(O)c(Sc3ncn[nH]3)c2)c(C)c1	nt	i	i
CC1(C)CC(=O)C(N=Nc2cc3c(cc2[N+](=O)[O-])OCCO3)=C(O)C1	nt	0.56µM	nt
COc1cc(NC2c3ncccc3C(=O)N2Cc2ccco2)cc(OC)c1 (stereo not given)	i	16µM	i
CCCN(CCC)S(=O)(=O)c1ccc(C(=O)NCc2n[nH]c(=S)n2-c2ccc(Cl)c(Cl)c2)cc1	nt	i	nt
Cc1ccc(-c2nc3cnccn3c2Nc2ccc3c(c2)OCCO3)o1	i	12.6µM	i
CCOC(=O)C1(C)/C(=N/Nc2cccc(Cl)c2)C(=O)C(=O)N1c1ccccc1 (stereo not given)	i	?	32µM
CSc1ccc(NC(=O)CC(C)=O)cc1	i	i	i
S=c1nc(SCc2ccccc2)[nH]c2ccccc12	nt	i	nt
O=C(O)c1cc(N=Nc2ccc([N+](=O)[O-])cc2)ccc1O	nt	22µM!	i
SMILES	IMPase inh	ALDH1A1 inh	HPGD inh
CCc1c(C)nc2ncnn2c1N1CCC(C(=O)Nc2cccc(C(C)=O)c2)CC1	i	i	i
O=C(COC(=O)c1ccc([N+](=O)[O-])s1)NCc1ccc(F)cc1	nt	7.1µM	i
COc1c2ccoc2cc2oc(C)cc(=O)c12	nt	i	?
CC1CCCC(NC(=O)COC(=O)COc2ccc(Cl)cc2)C1C (stereo not given)	i	1µM	i
COc1ccc(/C=C/C(=O)NC(=S)Nc2ccc(S(=O)(=O)Nc3cc(OC)ncn3)cc2)cc1	nt	28.2µM	nt
O=C(NC1CC1)C1CCN(c2ncnc3c2sc2cccc(F)c23)CC1	i	?	16µM
CCCCOC(=O)c1ccc(NC(=S)NC(=O)c2c(Cl)cnn2C)cc1	i	?	i
COc1cc(NC(=O)CSc2nc(C)cc(C)n2)cc(OC)c1OC	nt	i	nt
CCN(CC)CCc1c(C)[nH]c(C(=O)OCc2ccccc2)c1C	i	20µM	i
O=S(=O)(NCc1cccs1)c1cccc2cccnc12	i	i	i
Cc1[nH][nH]c(=O)c1C(c1c(C)[nH][nH]c1=O)c1cn(Cc2ccccc2Cl)c2ccccc12	nt	0.45µM	i
Cc1ccc(S(=O)(=O)/N=C2/C=C(C3C(=O)CC(C)(C)CC3=O)C(=O)c3ccccc32)cc1	i	?	?
O=C(Nc1ccc(N2CCN(c3ccc(O)cc3)CC2)cc1)Oc1ccccc1	i	11.2µM	i
Cc1cnc(CNc2ncncc2-c2ccccc2CN(C)C)cn1	nt	i	i
COc1ccc(OC)c(N/C=C2/CCCCC2=O)c1	i	?	18µM
COc1ccc(-c2nc(SCC(=O)NC3CCCC3)c(-c3ccccc3)[nH]2)cc1OC	i	nt	nt
CC(C)c1ccc2c(c1)C(c1ccc(N3CCOCC3)cc1)=NNC(c1cccs1)=N2	i	i	i
O=C(Nc1cccc(C2OCCCO2)c1)c1cccs1	nt	i	i
CC(C)=CCN1CCNC(=O)C1CC(=O)NCc1nc(C)c(C)s1 (stereo not given)	nt	i	nt
CCn1c(C(c2ccccc2)c2ccccc2)n[nH]c1=S	i	?	i

High-throughput results (PubChem)
